In PubChem BioAssay AID623868 (Vanderbilt High Throughput Screening Facility, 2012):
Out of some 2,100 compounds screened, about 760 (36%) were called active. The list is a sample of the results. A number with no mark means an inactive call.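 How the source made its calls: active means thallium-flux fluorescence traces judged by eye to show enhanced or reduced glutamate response, manual score 1 or -1, so both directions (some results past the limit were not filed as active); inactive means the rest, including fluorescent or raised-baseline compounds.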

Assay: non-GIRK thallium flux modulation in mGlu8 cells, confirmation, counter-screen for GIRK activator project, cell-based, HEK-293 rmGlu8, no GIRK (AID 623868);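 further: extra codes mark interference with 3 for fluorescent and 4 for baseline rise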
Settings: thallium flux fluorescence, at 10 µM, actives lie on both sides, codes: 1 enhancer, -1 blocker, 0 none, thallium stimulus containing EC20 glutamate

SMILES | manual score
COc1ccccc1NC(=S)NCCc1ccc(Cl)cc1 | 0
N=c1c2c(-c3ccccc3)c(-c3ccccc3)n(Cc3ccccc3)c2ncn1CCCO | 0
S=C1Nc2ccccc2Sc2ccc(Cl)cc21 | 0
O=C(Nc1nc(-c2ccccn2)cs1)c1ccc(Br)s1 | 1 (active)
COc1ccccc1OCC(O)Cn1c(=N)n(Cc2ccccc2)c2ccccc21 (stereo unspecified) | 0
O=C(NC(=S)Nc1ccccc1N1CCCC1)c1ccccc1[N+](=O)[O-] | 1 (active)
Cc1cc(C(=O)N2CCN(CCc3ccccc3)CC2)no1 | 0
COc1cccc(-c2nnc(Nc3nc4c(F)cccc4s3)o2)c1 | 1 (active)
Cc1ccccc1-n1nnc2c(=O)oc3ccccc3c21 | -1 (active)
O=C1/C(=C\c2ccccn2)SC(=S)N1Nc1ncc(C(F)(F)F)cc1Cl | 0
Cc1cccc(-n2c(C)nc3sccc3c2=O)c1 | 0
Cc1cccc2sc(NC(=O)Cn3cccc3)nc12 | 1 (active)
Oc1[nH]c2ccccc2c1N=NC(=S)NCC1CCCO1 (stereo unspecified) | 1 (active)
Brc1ccccc1C1=Nn2c(nnc2-c2ccccc2)SC1 | 0
COc1cc(/C=C(\C#N)C(=O)Nc2cccnc2)ccc1OC(C)C | 0
CN(C)CCCN1C(=O)c2oc3ccccc3c(=O)c2C1c1cccs1 (stereo unspecified) | 1 (active)
CCc1cccc(NC(=O)CSC2=NS(=O)(=O)c3ccccc32)c1 | 0
COc1cccc(NC(=O)NC2(C(F)(F)F)Oc3ccccc3O2)c1 | 0
COC(=O)COc1ccc(S(=O)(=O)Nc2ccccc2C(=O)OC)cc1 | -0.5
CS(=O)(=O)Nc1ccc(C2=NN(C(=O)C3CCCCC3)C(c3cccs3)C2)cc1 (stereo unspecified) | -1 (active)
CC(C)Oc1cccc(C(=O)NC(=S)N2CCN(c3ccc(C(F)(F)F)cc3[N+](=O)[O-])CC2)c1 | 1 (active)
COc1ccc(-c2nnc(NC(=O)c3ccc(F)cc3)o2)cc1 | 1 (active)

SMILES | manual score
CCCCN(C)C1=CC2=CC(=C(C#N)C#N)CCC2CC1 (stereo unspecified) | 3
CCCCCC/C(C)=C1/SC(=S)NC1=O | 1 (active)
CC(C)(C)c1ccc(SCC(N)=O)cc1 | 0
Cc1c(NC(=S)NC(NC(=O)CC(C)C)C(Cl)(Cl)Cl)c(=O)n(-c2ccccc2)n1C (stereo unspecified) | 0
COC(=O)c1ccc(CSc2nnc(Nc3ccccc3OC)s2)o1 | 0
CCCn1c(SC(C(=O)Nc2cc(C)ccc2OC)c2ccccc2)nc2ccccc2c1=O (stereo unspecified) | 1 (active)
Cc1ccccc1C(=O)NNC(=O)C(=O)Nc1cccc(Cl)c1C | 1 (active)
CCCn1c(NCc2ccc(N(C)C)cc2)nc2ccccc21 | 0
O=C(NC(=S)Nc1ccc(Oc2ccc(Cl)cc2)cc1)c1ccccc1 | 0
O=C1CC(c2ccco2)Sc2nc3ccccc3n21 (stereo unspecified) | 0
COc1ccc2cc(Br)ccc2c1CC(=O)NC1CC(C)(C)NC(C)(C)C1 | 0
S=C(NN=C1CCCCCC1)Nc1ccc(Cl)cc1 | 1 (active)
CSC1=N/C(=C\c2ccc(Br)o2)C(=O)S1 | 0
Cc1ccc(OC(=S)Nc2ccccc2)c(C)c1 | 0
CC1CN(C(=O)C2CCCCC2)C(C)CN1C(=O)C1CCCCC1 (stereo unspecified) | 0
COc1ccc2nc3oc(C(=O)Nc4ccc(OC)c(OC)c4)cc3cc2c1 | 0
Cc1ccccc1C(=O)NC(=S)Nc1ccc(Oc2ccc(Cl)cc2)cc1 | 0
Cc1ccc2nsnc2c1S(=O)(=O)Nc1cccc2nsnc12 | 1 (active)
O=C(NNC(=O)c1cccnc1SCc1cccc([N+](=O)[O-])c1)c1cccnc1 | 0
CCOc1ccc(N2C(=O)CC(SC(=NC)Nc3ccc(F)cc3)C2=O)cc1 (stereo unspecified) | 0
CC(=O)Nc1ccc(C(=O)CSc2nc3ccc(C)cc3[nH]2)cc1 | 0
COC(=O)c1cc(CSc2nc3ccc(C)cc3[nH]2)oc1C | -1 (active)

SMILES | manual score
CC1=NN(/C(=N\c2nnc(C)s2)Nc2ccccc2)[C@H](c2cccc3ccccc23)S1 | 1.5
CCOC(=O)CSC1=C(C#N)C(=O)NC(c2ccc(OC)c(OC)c2)S1 (stereo unspecified) | 0
CCCc1cc(-c2n[nH]c(=S)n2C(C)c2ccccc2)cs1 (stereo unspecified) | 0
CC1=NN(C(N)=S)C(=O)C1N=Nc1ccccc1C (stereo unspecified) | 1 (active)
O=C(c1ccc(-c2ccccc2)cc1)N1CCN(c2ncccn2)CC1 | 0
NS(=O)(=O)c1ccc(S(=O)(=O)N2CCCC2)cc1 | 0
O=C1CN(C(=O)CSc2nc3ccccc3c(=O)n2Cc2ccc(F)cc2)c2ccccc2N1 | 1 (active)
CC(C)c1cc(C(F)(F)F)n2nc(C(=O)Nc3ccc4c(c3)OCO4)cc2n1 | 0
CC1CCCN(Cc2cccc(Oc3ccccc3)c2)C1 (stereo unspecified) | 0
Cc1cccc(-n2c(O)c(/C=N/NC(=O)c3ccccc3Cl)c3ccccc3c2=O)n1 | 3
O=C(Nc1nnc(-c2ccc(Cl)cc2)o1)c1ccccc1Br | 1 (active)
N#CC1=C(N)SC(N)=C(C#N)C1CCc1ccccc1 | 0
C(/C=C/C=C/Nc1ccccc1)=Nc1ccccc1 | 3
CC(C)CCNC(=O)C(C)N(Cc1ccc(F)cc1)C(=O)c1ccc(CN2CCCCC2)o1 (stereo unspecified) | 0
O=C(COc1ccccc1F)NC1CCN(Cc2ccccc2)CC1 | 0
CCOC(=O)N1CCN(C(=O)CSc2ncnc3ccccc23)CC1 | 0
O=C(Nc1nnc(-c2cccs2)o1)c1cccc(C(F)(F)F)c1 | 1 (active)
COc1ccc(C(=O)Nc2ccc(Oc3ncnc4sc(-c5ccccc5)cc34)cc2)cc1OC | 0
O=C(NC(=S)Nc1ccccn1)c1cc(-c2ccccc2)nc2ccccc12 | 1 (active)
Oc1c(C=NCc2ccncc2)sc2ccccc12 | 0
O=C(Oc1c(Cl)cc(Cl)c2cccnc12)c1ccco1 | 1 (active)
O=C(CCCc1nc(-c2ccc(Cl)cc2)no1)Nc1cccnc1 | 0
